Screening results (PubChem)
SIRT5 inh: blocks human SIRT5 desuccinylation of peptide. inhibition, % at 15 µM. Purified SirT5, succinyl-peptide AMC, trypsin-coupled fluorescence. AID 652115. 330,000 tested, 1.1% active. Q9NXA8; in the data active = inhibition above about 15%
Target sequence (Q9NXA8 whole entry, looked up): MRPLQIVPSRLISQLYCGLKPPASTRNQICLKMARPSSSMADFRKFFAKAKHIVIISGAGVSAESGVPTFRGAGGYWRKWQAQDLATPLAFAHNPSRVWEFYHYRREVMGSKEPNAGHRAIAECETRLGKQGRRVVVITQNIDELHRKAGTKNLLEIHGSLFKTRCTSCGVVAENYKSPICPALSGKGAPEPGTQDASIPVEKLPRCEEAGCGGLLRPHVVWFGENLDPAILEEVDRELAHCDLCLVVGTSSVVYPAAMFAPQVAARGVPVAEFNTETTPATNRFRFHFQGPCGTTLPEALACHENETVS
CASP6 VEID inh: caspase-6 (human) enzyme inhibition; purified caspase-6, Z-VEID-R110 cleavage fluorescence; inhibition, % at 12.5 µM; 350,000 tested, 0.53% active; AID 686996;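 active = mean inhibition across replicates at least about 35%, with every replicate also reaching that limit, limit read from the data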;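 note: 0% = median of neutral control wells and 100% = no fluorescence left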
NSD2 inh: inhibitors of human histone methyltransferase NSD2. O96028. NSD2 peptide methylation, AlphaScreen, 120 min. inhibition, % at 12.5 µM. 310,000 tested, 0.54% active; in the data active = inhibition above about 50%
SUMO HTRF inh: blocks human SUMOylation mediated by UBC9. inhibition, % at 35 µM. 290,000 tested, 0.36% active. HTRF SUMOylation assay, SAE1/SAE2 + UBC9, in vitro; in the data active = inhibition above about 50%, passing the limit was not always enough
Target sequence (P63279 whole entry, looked up): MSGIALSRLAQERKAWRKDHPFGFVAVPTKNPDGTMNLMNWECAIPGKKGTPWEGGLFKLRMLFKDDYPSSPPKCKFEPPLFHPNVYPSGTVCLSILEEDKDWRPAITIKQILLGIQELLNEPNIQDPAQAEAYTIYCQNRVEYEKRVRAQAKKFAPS
Alpha artifact: counter-screen for NSD2 inhibitors: AlphaScreen artifacts. shares compounds with NSD2 inh. AlphaScreen artifact counterscreen, preloaded methylated H4 peptide. AC35, µM (titrated, usually from 10 µM), inactives show at the top dose activity change, negative = signal loss. 1,500 tested, 9.4% active. AID 1053174; call rule not given here
Starred values were filed as active, the others as inactive. The list is not random: actives were taken first. Their share in the collection is about 1.6%.

For N#Cc1cc(-c2ccccc2)nnc1Oc1ccccc1Cl the results were NSD2 inh 71.1*, SUMO HTRF inh 6.6 and Alpha artifact 1.2%.
COc1cccc(CNC(=S)Nc2ccc(Cl)cc2C)c1 was read as SIRT5 inh 0.0, CASP6 VEID inh -4.5, NSD2 inh 75.1*, SUMO HTRF inh 12.2 and Alpha artifact 3.3%.
Cc1cc(C(=O)Nc2cccc3c2O[C@@H](CN(C)C(=O)Nc2cccc4ccccc24)[C@@H](C)CN([C@H](C)CO)C3=O)n(C)n1 was read as SIRT5 inh 1.1 and CASP6 VEID inh -0.8.
NC(=O)c1ncc(C(F)(F)F)cc1Cl was read as SIRT5 inh -5.2, CASP6 VEID inh -2.5, NSD2 inh -1.0 and SUMO HTRF inh -1.9.
Screening CCN(c1ccccc1)S(=O)(=O)c1cc(NC(=O)CSc2nccc(=O)[nH]2)ccc1Cl returned NSD2 inh -1.8.
Screening Oc1ccc(-c2c(-c3ccsc3)sc3ccccc23)cc1 returned CASP6 VEID inh -0.9 and SUMO HTRF inh 0.0.
For C/C(=N\O)C(C)Oc1ccc(Cl)cc1 (stereo unspecified) the results were SIRT5 inh -6.2, CASP6 VEID inh 0.5, NSD2 inh 65.1*, SUMO HTRF inh -0.1 and Alpha artifact 1.7%.
Screening COc1ccc(/C=N/NC(=O)c2cc(O)c(O)c(O)c2)cc1Cn1cc([N+](=O)[O-])cn1 returned SIRT5 inh 3.0, CASP6 VEID inh 62.0*, NSD2 inh 72.6*, SUMO HTRF inh 28.5 and Alpha artifact 8.63µM*.
Screening CNC(=O)COC(=O)/C=C/c1cccs1 returned SIRT5 inh 1.7, CASP6 VEID inh -0.8, NSD2 inh 78.7*, SUMO HTRF inh 13.4 and Alpha artifact -4.8%.
CN(C)c1cc(N/N=C/c2ccc(Cl)cc2)nc(N(C)C)n1 was read as SIRT5 inh 0.6, CASP6 VEID inh 0.6, NSD2 inh 99.6* and Alpha artifact -4.4%.
Screening O=C(C[C@@H]1CC[C@H](NC(=O)Nc2ccc3c(c2)OCO3)[C@@H](CO)O1)NCc1ccccc1 returned SIRT5 inh -0.1 and CASP6 VEID inh -1.0.
For Cc1cc(C(=O)COC(=O)c2n[nH]c3ccccc23)c(C)n1C the results were NSD2 inh 71.0*, SUMO HTRF inh -7.1 and Alpha artifact -2.2%.
Cc1ccc(S(=O)(=O)N[C@@H]2C=C[C@H](CC(=O)NCCc3ccncc3)O[C@H]2CO)cc1 was read as SIRT5 inh -6.6 and CASP6 VEID inh -0.2.
Screening C[C@H](CO)N1C[C@H](C)[C@H](CN(C)C(=O)Nc2ccc(C(F)(F)F)cc2)OCCCC[C@H](C)Oc2ccc(NC(=O)CCC(F)(F)F)cc2C1=O returned SIRT5 inh 6.3 and CASP6 VEID inh 2.3.
`CCC(=O)N1[C@H](CO)[C@@H](c2ccc(-c3cccnc3)cc2)[C@@H]1CN(CC)C(C)=O` gave SIRT5 inh 0.1 and CASP6 VEID inh 1.9.
For CCN1/C(=C/C(C)=C/c2sc3ccccc3[n+]2CC)Sc2ccccc21 the results were SIRT5 inh 7.1, CASP6 VEID inh 15.5, NSD2 inh 112.4*, SUMO HTRF inh 11.8 and Alpha artifact 5.45µM*.
For COc1ccccc1CNC(=O)C(NC(=O)Nc1ccccc1)C(C)C (stereo unspecified) the results were SIRT5 inh -8.2, CASP6 VEID inh -1.8, NSD2 inh 106.2*, SUMO HTRF inh 8.7 and Alpha artifact -4.4%.
Screening CC=Cc1ccc2n(c1=O)C[C@H]1[C@H](CO)[C@@H](C(=O)NCC)[C@@H]2N1C(=O)c1ccccc1 (mixture of isomers) returned SIRT5 inh -8.9 and CASP6 VEID inh -1.5.
`O=C(C[C@@H]1CC[C@@H]2[C@H](COC[C@H](O)CN2C(=O)Nc2ccc(Cl)c(Cl)c2)O1)NCc1ccc(F)cc1` gave SIRT5 inh 0.4 and CASP6 VEID inh 1.3.
For CNC(=O)C[C@H]1CC[C@@H]2[C@H](COC[C@@H](O)CN2C(=O)Nc2ccc3c(c2)OCO3)O1 the results were SIRT5 inh 0.8 and CASP6 VEID inh 2.2.
For COc1cc(NC(=O)c2ccccc2Cl)c2ncccc2c1 the results were CASP6 VEID inh 2.5, NSD2 inh -2.0 and SUMO HTRF inh 4.1.
Screening CCOc1ccccc1/C=N/NC(=O)c1cccc(S(=O)(=O)N(CC)CC)c1 returned SIRT5 inh -2.3, CASP6 VEID inh -2.2, NSD2 inh -0.6 and SUMO HTRF inh -0.7.
Cc1nc2c(=O)[nH]c(=S)[nH]c2[nH]c1=O was read as SIRT5 inh 41.4*, CASP6 VEID inh 93.4*, NSD2 inh 83.8* and Alpha artifact -1.8%.
For O=C1Nc2ccc(S(=O)(=O)NCc3ccccn3)c3cccc1c23 the results were SIRT5 inh -18.8, CASP6 VEID inh 11.1, NSD2 inh -1.9 and SUMO HTRF inh 46.8.
For Cc1ccc2nsnc2c1N the results were CASP6 VEID inh 0.6, NSD2 inh 4.3 and SUMO HTRF inh 18.6.
O=C(O)/C=C1\NC(=O)c2ccccc21 was read as NSD2 inh -0.4 and SUMO HTRF inh 9.5.
COc1ccccc1N1CCN(C2CCN(C(=O)c3cccc(F)c3)CC2)CC1 was read as SIRT5 inh -4.0, CASP6 VEID inh -5.1, NSD2 inh 59.0*, SUMO HTRF inh -1.6 and Alpha artifact -2.1%.
`O=C(Nc1cc(Cl)ccc1-n1cncn1)c1cccs1` gave SIRT5 inh -2.2, CASP6 VEID inh -3.5, NSD2 inh 67.6* and Alpha artifact -1.4%.
O=C(O)c1ccc2c(c1)C(=O)N(c1cccc(C(=O)/C=C/c3ccccc3)c1)C2=O was read as SIRT5 inh -1.1, CASP6 VEID inh 11.8, NSD2 inh 88.9*, SUMO HTRF inh 15.8 and Alpha artifact -2.5%.
COc1ccc(CN(C)C[C@@H]2OCCCC[C@@H](C)Oc3ccc(NC(=O)NC(C)C)cc3C(=O)N([C@@H](C)CO)C[C@H]2C)cc1 was read as SIRT5 inh 5.9 and CASP6 VEID inh 0.8.
CC(C)NC(=O)N[C@@H]1CC[C@H](CCNC(=O)C2CCOCC2)O[C@H]1CO was read as SIRT5 inh -1.2 and CASP6 VEID inh 3.9.
`COc1ccc(C(=O)C2CCN(CC(=O)Nc3cc(C)cc(C)c3)CC2)cc1` gave SIRT5 inh -2.3, CASP6 VEID inh 1.1, NSD2 inh -2.1 and SUMO HTRF inh -4.6.
`C/[N+]([O-])=C1\Cc2ccccc2C1=O` gave NSD2 inh 61.0*, SUMO HTRF inh 0.7 and Alpha artifact 0.1%.
Screening N#C[C@H]1[C@H](c2ccccc2-c2ccccc2F)[C@@H](CO)N1C(=O)c1cccc(F)c1 returned SIRT5 inh 5.9 and CASP6 VEID inh 1.6.
Screening Cc1ccc(S(=O)(=O)NC(C(=O)N2CCN(S(=O)(=O)c3cccc(F)c3)CC2)C(C)C)cc1 (stereo unspecified) returned SIRT5 inh -3.7, CASP6 VEID inh 4.2, NSD2 inh 93.9* and Alpha artifact 3.6%.
